# From paper PMC4336329 (PLoS ONE, 2015)
# The campaign covered roughly 310,000 compounds. About 14,000 (4.5%) showed an effect of 50% or more. Effects have a minus sign here. The sample as a whole holds a higher share of strong results than the screen did.
# Target: human ether-à-go-go-related gene (hERG) potassium channel (human, UniProt Q12809)
# Assay: primary screen, population patch clamp on CHO cells stably expressing hERG; higher = less effect of the substance
# 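Also: peak tail current of the secondary pulse compared with the same well before compound.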
# Chain of human ether-à-go-go-related gene (hERG) potassium channel (Q12809 whole entry, looked up): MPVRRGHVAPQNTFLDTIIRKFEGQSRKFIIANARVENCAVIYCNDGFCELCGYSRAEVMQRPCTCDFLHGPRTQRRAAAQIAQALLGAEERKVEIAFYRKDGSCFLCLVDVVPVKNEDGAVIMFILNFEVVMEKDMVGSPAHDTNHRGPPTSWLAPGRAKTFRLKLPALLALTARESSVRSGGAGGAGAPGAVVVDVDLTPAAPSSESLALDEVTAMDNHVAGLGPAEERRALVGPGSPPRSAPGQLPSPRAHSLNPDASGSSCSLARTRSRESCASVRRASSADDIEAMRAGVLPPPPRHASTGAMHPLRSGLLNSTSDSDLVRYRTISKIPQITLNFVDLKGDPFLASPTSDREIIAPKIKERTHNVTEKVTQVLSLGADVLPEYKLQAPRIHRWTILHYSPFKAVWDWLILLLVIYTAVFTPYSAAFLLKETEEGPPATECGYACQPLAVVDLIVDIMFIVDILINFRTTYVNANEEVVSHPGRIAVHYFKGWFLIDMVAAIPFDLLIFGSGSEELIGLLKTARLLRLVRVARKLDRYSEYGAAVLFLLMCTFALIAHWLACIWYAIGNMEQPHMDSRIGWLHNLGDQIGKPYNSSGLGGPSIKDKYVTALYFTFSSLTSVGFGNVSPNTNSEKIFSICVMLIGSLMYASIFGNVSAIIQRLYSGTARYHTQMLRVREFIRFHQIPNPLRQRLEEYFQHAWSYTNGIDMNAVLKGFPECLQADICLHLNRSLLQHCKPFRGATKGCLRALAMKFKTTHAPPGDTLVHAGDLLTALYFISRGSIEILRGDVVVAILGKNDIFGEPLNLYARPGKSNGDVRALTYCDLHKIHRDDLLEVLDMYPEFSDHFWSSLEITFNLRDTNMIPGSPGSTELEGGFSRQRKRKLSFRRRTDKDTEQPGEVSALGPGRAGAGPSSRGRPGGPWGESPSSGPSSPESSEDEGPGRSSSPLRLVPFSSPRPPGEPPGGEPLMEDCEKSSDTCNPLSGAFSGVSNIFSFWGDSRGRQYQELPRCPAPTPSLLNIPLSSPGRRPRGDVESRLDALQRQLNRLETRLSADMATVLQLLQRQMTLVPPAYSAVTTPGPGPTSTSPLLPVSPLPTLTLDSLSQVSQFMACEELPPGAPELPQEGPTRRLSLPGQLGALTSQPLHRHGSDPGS
row,Compound,"hERG current change (%, negative = inhibition) at 10uM [%]"
1,C=CCNC(=S)NNC(=O)CCC(O)CCCCC (stereo not shown),16.4
2,CN(C)CCN(C(=O)c1ccc(S(=O)(=O)N(C)C)cc1)c1nc2cc3c(cc2s1)OCCO3.Cl,-40.7
3,COc1ccc(C(=O)NC(=S)N2CCN(c3ccccc3OC)CC2)cc1,-21.6
4,CCN(CC)S(=O)(=O)c1ccc(N2CCOCC2)c(NCC(=O)Nc2ccc(F)cc2)c1,12.3
5,COC(=O)c1nn(-c2c(C)n(C)n(-c3ccccc3)c2=O)cc1O,5.84
6,COc1ccc(S(=O)(=O)NCc2ccncc2)cc1NC(=O)c1ccccc1,-34.7
7,C/C(=N\NC(=O)c1nn(C)c(C)c1Br)c1cccc(NC(=O)c2ccoc2C)c1,-23.2
8,CC1(C)c2ccccc2N(CC(N)=O)C12C=Cc1ccccc1O2 (stereo not shown),-26
9,Cc1cc(NC(=O)CCN2CCN(CCO)CC2)ccc1Br.Cl,-4.69
10,O=C(NCc1ccc(F)cc1)C1CC(=O)N(Cc2ccco2)C1 (stereo not shown),-17
11,S=C(NC1CCCCC1)NC1CC2CCC(C1)N2Cc1ccccc1 (stereo not shown),-33.4
12,Cc1cc(C(=O)N2CCN(c3ccc(C(F)(F)F)cn3)CC2)c(C)o1,-21.4
13,COc1ccc(S(=O)(=O)N2CCN(c3ccc4nnc(-c5ccccc5)n4n3)CC2)cc1,-66.4
14,Cn1c(CN2CCOCC2)nnc1SCC(=O)NC1CCCCC1,17.7
15,O=C(O)C(=O)O.O=C(c1ccco1)N1CCN(Cc2cccc([N+](=O)[O-])c2)CC1,-20.3
16,Clc1ccc2c(c1)C(OC1CN3CCC1CC3)c1ccccc1CS2.O=C(O)/C=C\C(=O)O (stereo not shown),-50.6
17,Cc1ccc(-n2cc(-c3ccccc3)c3c(N4CCN(C)CC4)ncnc32)cc1,-9.95
18,Cc1ccc(OCC(=O)Nc2ccc(CN3CCOCC3)cc2)cc1C,-39.3
19,O=C(Nc1ccc(F)cc1)Nc1ccc2ccccc2n1,14.2
20,COCc1ccc(C(=O)N(C)CC2CCCN(CCc3ccc(OC)cc3)C2)o1 (stereo not shown),-69.5
21,O=C(Oc1ccc(/C=N/NC(=O)c2ccccc2F)cc1)c1ccccc1,10.3
22,O=C(c1ccc(-c2ccccc2)cc1)C1CCCN(C(=O)c2ccncc2)C1 (stereo not shown),-13.4
23,Cc1c(Cc2ccccc2)sc(NC(=O)/C=C/c2cccc3ccccc23)c1C(N)=O,20
24,CCN1CCCC1CNC(=O)c1ccc2c(c1)N(Cc1cccc(Cl)c1)C(=O)c1ccccc1S2(=O)=O (stereo not shown),-39.7
25,CSC(=Nc1ccccc1)Nc1ccccc1,-15.8

row,Compound,"hERG current change (%, negative = inhibition) at 10uM [%]"
1,C/C(=N\N1CCCCC1c1cccnc1)c1c(O)n(C2CCCCC2)c(=S)[nH]c1=O (stereo not shown),0.0734
2,Cc1ccc(S(=O)(=O)/N=C(/Nc2ccc(F)cc2F)c2ccccc2)cc1,12.9
3,CSc1ccc(CNC(=O)C2CCC(=O)N(Cc3cccc(F)c3)C2)cc1 (stereo not shown),-62.4
4,O=C(O)C(Cc1ccccc1)n1cnnn1 (stereo not shown),7.85
5,NC(=O)[C@@H]1CCCN1Cc1nc(Cc2ccccc2Cl)no1,14.5
6,CCN(CC)CCN(C(=O)c1ccc(S(=O)(=O)N2CCOCC2)cc1)c1nc2cc3c(cc2s1)OCCO3.Cl,-69.2
7,CCN1CCN(CCNC(=O)CCCn2nc(C)c3c(C)n(-c4ccc(C)cc4)nc3c2=O)CC1,0.678
8,CCOC(=O)N1CCN(Cc2nc3cc(NC(=O)C(C)C)ccc3n2CC)CC1,14.3
9,O=C(O)C(=O)O.OCCN1CCN(c2cc(-c3ccccc3)c3ccccc3n2)CC1,-63.3
10,O=C(O)c1cccc(Cn2c(Cl)c(/C=N/NC(=O)c3ccco3)sc2=O)c1,38.3
11,O=C1CS/C(=N\c2ccccn2)N1C1CCCCC1,13.7
12,O=C(NCc1cccnc1)C1CC(=O)N(c2ccc(F)cc2)C1 (stereo not shown),-15.1
13,CCCCN(CC)C(=O)Cn1cnc2ccc(S(=O)(=O)N3CCC(C)CC3)cc2c1=O,-57
14,COc1ccc(/C=C/C(=O)Oc2cccc(/C=N/NC(=O)COc3c(C)cccc3C)c2)cc1,11.8
15,COc1ccc(OC)c(NC(=O)CCN2CCN(c3ccccc3F)CC2)c1,-22.1
16,CCC(=O)Nc1ccc2c(c1)nc(CCN1CCN(c3ccccc3)CC1)n2C,-33.5
17,Cc1ccc(-c2noc(CSc3ccccc3)n2)cc1,10.2
18,CCOC(=O)C1CCN(S(=O)(=O)c2ccc3c(c2)CC(=O)N3C)CC1,-22
19,O=C(Nc1cccc(-n2cnnn2)c1)c1ccc(C(F)(F)F)cc1,-15.3
20,Nc1c(CO)nnn1-c1ccccc1,4.7
21,CC(=O)c1cc(O)c2ccccc2c1O,-2.58
22,N=c1c(C(=O)NCc2ccccc2)cc2c(=O)n3ccccc3nc2n1CCCN1CCOCC1,-78.6
23,OC(C#Cc1ccccn1)c1cccs1 (stereo not shown),3.9
24,COc1ccc(N2CCN(C(=O)COc3ccccc3)CC2)cc1,-20.6
25,O=c1[nH]ncn2cccc12,24.1

row,Compound,"hERG current change (%, negative = inhibition) at 10uM [%]"
1,N#Cc1ncc(-c2ccc3c(c2)OCCOCCOCCOCCOCCO3)nc1C#N,-75.3
2,Cc1oc(-c2ccccc2)nc1CS(=O)CC(=O)N1CCc2ccccc2C1 (stereo not shown),-20.5
3,C#CCOC(=O)C[N+](C)(C)CC#Cc1ccccc1.[Cl-],33.3
4,CC(C)(Oc1ccc(Cl)cc1)C(=O)NC1CC1,1.41
5,CCOc1ccc(CCNC(=O)COC(=O)c2ccc(S(=O)(=O)N3CCCC3)cc2)cc1OCC,25.7
6,CN(Cc1cccnc1)C(=O)Cc1ccc(NS(=O)(=O)c2cccc(C(F)(F)F)c2)cc1,-57.6
7,Cc1[nH][nH]c(=O)c1C=Nc1ccc(C(F)(F)F)cc1,17.4
8,COc1cc(C(=O)N2CCN(c3ncnc4sc(C)c(C)c34)CC2)cc(OC)c1OC,-47.2
9,Cc1cc(N)ccc1NC(=O)CN1CCCC1,21.2
10,Cc1ccc(C(=O)NCCN2CCCC2)cc1.Cl,-5.44
11,O=C(C[n+]1cc(Br)cc2ccccc21)c1ccc(Br)cc1.[Br-],-83.3
12,O=C(C1=C[C@@H](C2CCCCC2)C[C@@H](OCCCCO)O1)N1CCN(Cc2ccccc2)CC1,-50.1
13,Cc1ccc(CN2CCC(n3nccc3NC(=O)C3CCOC3)CC2)cc1 (stereo not shown),-26.8
14,O=C(O)C(=O)O.OC(COCc1cccs1)CN1CCN(c2cccc(Cl)c2)CC1 (stereo not shown),-63.8
15,CC(C)OCCCNC(=O)NC(=O)c1ccc(Cl)cc1,-6.21
16,COC(=O)CCc1nc2c(C#N)c(-c3ccc(Cl)cc3)ccn2n1,-2.07
17,CC(=O)c1cccc(N/C=C\c2nnnn2-c2ccc(F)cc2)c1,0.338
18,COc1ccc(CC(=O)Nc2nc3ccc(F)cc3s2)cc1S(=O)(=O)N1CCOCC1,-19.4
19,S=c1[nH]nc(-c2ccccc2)n1/N=C/c1cccc(Br)c1,21.4
20,O=C(C1=C[C@H](c2csc3ccccc23)C[C@H](OCc2ccc(CO)cc2)O1)N1CCN(Cc2ccc3c(c2)OCO3)CC1,12.4
21,O=C(Nc1nc2ccccc2s1)C1CCN(S(=O)(=O)c2cc([N+](=O)[O-])ccc2Cl)CC1,10.4
22,COc1ccc(C(=O)c2coc3ccc(O)c(CN4CCCCC4)c23)cc1,-76.9
23,COc1ccc(CC(=O)Nc2c(C(N)=O)oc3ccccc23)cc1OC,11.4
24,O=C(Cc1ccccc1)NC(NCCCN1CCOCC1)(C(F)(F)F)C(F)(F)F,5.2
25,CN(CC(=O)Nc1ccccc1Cl)CC(=O)Nc1sc2c(c1C(N)=O)CCC2,-66.2

row,Compound,"hERG current change (%, negative = inhibition) at 10uM [%]"
1,CC(=O)Nc1ccc(NC(=O)C(C)N(C)CC(=O)Nc2ccccc2Br)cc1 (stereo not shown),8.29
2,C/C(=N\NC(=O)CCc1ccccc1)c1ccc(Br)cc1,11
3,CCCCN(CC)Cc1ccc(CNC(=S)Nc2ccccc2F)o1,-16.3
4,O=C(O)CCC1=C2c3ccccc3CCN2C(=O)CC1,9.77
5,O=C(CN1CCN(c2ccccn2)CC1)Nc1ccc(Cl)c(C(F)(F)F)c1,-7.97
6,CCOc1ccc(Oc2ccc(Cl)cc2N)cc1.Cl,2.9
7,CCCCN(C(=O)c1ccco1)C1CCS(=O)(=O)C1 (stereo not shown),0.36
8,Cl.OC(COCc1ccccc1)CN1CCc2ccccc2C1 (stereo not shown),-25.7
9,COc1ccccc1NC(=O)CCc1c(C)nc2c(-c3ccc(F)cc3)c(C)nn2c1C,-20.3
10,O[C@@H]1CN(Cc2ccc(-n3cccn3)cc2)CC[C@H]1N1CCN(c2ccccc2F)CC1,-67.5
11,CCCCNC(=O)c1cc2c(=O)n3cccc(C)c3nc2s1,7.96
12,Cc1csc(NC(=O)CCCNC(=O)c2ccc(Cl)cc2)n1,-23.6
13,Cc1nc2ccccc2n1Cc1ccccc1,15.8
14,COc1cc(NC(=O)C/C(C)=N/NC(=O)C(=O)NC2CCCCC2)c(OC)cc1Cl,-91.2
15,CNC(=S)N/N=C/c1cn(Cc2ccc(F)cc2)c2ccccc12,-4.59
16,O=C(O)CCN1C(=O)c2ccc(NC(=O)Cc3ccc(Cl)cc3)cc2C1=O,3.94
17,Cc1ccc(Cl)cc1NC(=O)c1ccccc1OCC(=O)N1CCOCC1,-63.6
18,Cc1nc2ccc(Cl)cc2c(=O)n1-c1cccc(Cl)c1,3.78
19,Cl.NCCc1ccc(OCc2ccccc2)c(OCc2ccccc2)c1,-22.1
20,O=C(COc1ccc2c(c1)CCC2)N1CCN(c2ccc(F)cc2)CC1,-2.53
21,COc1ccc(N2CCN(C(=O)C3CC(=O)N(c4ccc(C)cc4)C3)CC2)cc1 (stereo not shown),-35.1
22,COc1ccc(C(=O)N2CCC(n3c(C)nc4cc(F)ccc43)CC2)cc1OC,-69
